High-throughput results (PubChem)
Compounds with a hit are over-represented: about 0.9% of the library has one in this group of screens.
RXFP1 antag: blocks the human relaxin receptor RXFP1; HEK293-RXFP1, relaxin-stimulated cAMP HTRF, 30 min; stronger effect = lower value; activity change, negative = inhibition, % at 57.5 µM; hit rate 0.59% among 350,000; AID 1259400;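 active = activity change of -60% or lower, but not beyond a set lower limit; inconclusive = change between -60% and -40%, or beyond the set limit; inactive = change above -40%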
Target sequence (Q9HBX9 whole entry, looked up): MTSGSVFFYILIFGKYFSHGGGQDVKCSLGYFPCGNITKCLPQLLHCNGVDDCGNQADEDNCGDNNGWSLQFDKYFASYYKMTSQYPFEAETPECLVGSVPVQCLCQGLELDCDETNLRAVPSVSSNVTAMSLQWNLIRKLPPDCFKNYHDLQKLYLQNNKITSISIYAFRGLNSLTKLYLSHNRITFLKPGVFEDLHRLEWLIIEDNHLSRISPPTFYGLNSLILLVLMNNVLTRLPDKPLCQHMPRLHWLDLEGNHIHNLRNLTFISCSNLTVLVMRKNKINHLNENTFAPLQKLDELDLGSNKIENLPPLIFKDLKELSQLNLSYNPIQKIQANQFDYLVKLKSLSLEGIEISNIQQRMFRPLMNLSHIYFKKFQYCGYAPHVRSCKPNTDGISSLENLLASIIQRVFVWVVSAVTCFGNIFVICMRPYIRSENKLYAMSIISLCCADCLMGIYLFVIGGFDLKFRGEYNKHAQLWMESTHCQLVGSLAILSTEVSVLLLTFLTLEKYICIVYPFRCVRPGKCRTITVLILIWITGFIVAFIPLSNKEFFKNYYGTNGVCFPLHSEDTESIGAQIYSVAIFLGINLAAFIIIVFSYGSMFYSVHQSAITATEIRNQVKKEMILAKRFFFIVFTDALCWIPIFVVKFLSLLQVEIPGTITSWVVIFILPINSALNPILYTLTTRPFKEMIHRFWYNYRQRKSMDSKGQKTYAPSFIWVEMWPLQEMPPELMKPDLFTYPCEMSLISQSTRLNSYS
gsp antagonist: antagonists of gsp mutant (McCune-Albright syndrome); gsp-mutant cells, cAMP HTRF, 30 min; Potency, µM (titrated, usually from 76.9 µM), usual class: inhibitors; hit rate 0.4% among 340,000; AID 624288; calls by dose curve; cell line not stated here;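 also: intracellular cAMP measured with PDE inhibitor Ro 20-1724 present during compound exposure; nearly all actives have a fitted effect of over 65% in size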
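HTRF cAMP measurement after 30 min RT detection following 30 min, 37C compound treatment alongside […] (added as 300 uM solution) in G418-selected cells seeded at 2000/well and grown 16–24 h.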
RXFP1 agonist: RXFP1 (human) receptor agonism | Q9HBX9 | HEK293T-RXFP1 cAMP TR-FRET, 30 min; response scale: percent of porcine relaxin response, buffer zero | Potency, µM (series often up to 57.5 µM), usual class: activators | hit rate 0.3% among 370,000 | AID 2676; active = well fitted activation curve with a large enough effect; inconclusive = small, poorly fitted or top-dose-only effect; also: nearly all actives have a fitted effect of over 60% in size
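HEK293T cells stably expressing RXFP1 were pretreated with the PDE4 inhibitor Ro 20174, exposed to compounds for 30 min at 37C, lysed, and cAMP was read by TR-FRET. Data normalized to buffer (basal) and 29 nM porcine relaxin (100%).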
gsp agonist: activates gsp, the McCune-Albright syndrome mutation. gsp mutant cells, cAMP HTRF, 30 min. Potency, µM (doses to about 76.9 µM), most hits filed as activators. hit rate 0.13% among 340,000; active = well fitted activation curve with a large enough effect; inconclusive = small, poorly fitted or top-dose-only effect, or another doubt; inactive = no such curve, though single readings can be large or run the other way; cell line not stated here;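 also: phosphodiesterase inhibitor Ro 20-1724 added with compounds to block cAMP breakdown; nearly all actives have a fitted effect of over 60% in size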
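Cells stably selected in G418 were plated at 2000/well, grown 16-24 hr, then given compounds in DMSO with the PDE inhibitor […] (300 uM solution added) for 30 min at 37C; cAMP was read by HTRF.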
Large screens that a line does not name were inactive; ! = not confirmed by another sample.

CC[n+]1c(/C=C/c2ccc(OC)c(OC)c2)ccc2ccccc21	none
CC(=O)c1cc(Cl)ccc1OCc1cccc(S(=O)(=O)N2CCOCC2)c1	gsp antagonist 35.5µM
COc1ccccc1N1CCN(CC(O)COc2ccc(C)cc2C(C)(C)C)CC1 (configuration not stated)	RXFP1 antag -83 (no result: gsp antagonist, gsp agonist)
CC(=O)NCCNc1nc2c(-c3ccccc3)nnn2c2ccccc12	gsp agonist 22µM
O=C(C1CC1)N1N=C(c2cccc(Br)c2)CC1(O)C(F)(F)F (configuration not stated)	none
CN(C)Cc1nc2c(c(=O)[nH]1)C1(CCCCC1)Cc1ccccc1-2	RXFP1 antag -62
COc1ccc2oc(-c3ccc(C)c(NC(=O)Cc4ccc(Cl)cc4)c3)nc2c1	none (no result: RXFP1 antag, gsp antagonist, gsp agonist)
O=[N+]([O-])c1ccc(S(=O)Cc2ccccc2)c([N+](=O)[O-])c1 (configuration not stated)	RXFP1 antag -103 (no result: RXFP1 agonist)
CC(C)Cn1c(N)c(C(=O)COC(=O)c2cccc(Cl)c2)c(=O)n(C)c1=O	gsp antagonist 50µM
CCC(=O)N1CCN(c2ccc(NC(=O)c3cc4ccccc4o3)cc2Cl)CC1	gsp antagonist 20µM
Cc1ccc(S(=O)(=O)N2CCCC(C)C2)cc1 (configuration not stated)	none
CC(=O)Nc1cccc(NC(=O)CSc2nc3c(c(=O)n(C)c(=O)n3C)n2C)c1	RXFP1 agonist 28µM
COC(=O)c1sc(N2C(=O)c3oc4cc(C)c(C)cc4c(=O)c3C2c2ccccc2F)nc1C (configuration not stated)	none (no result: gsp antagonist, gsp agonist)
O=C(O)CCNc1cc(N2CCN(C(=O)c3ccco3)CC2)c2noc3c2c1C(=O)c1ccccc1-3	RXFP1 antag -74.7, gsp antagonist inconclusive
CCCCCCCCC/C(=N\O)c1ccccn1	RXFP1 antag -69.3
OCCCNc1cc(-c2ccccc2)nc2cc(-c3ccc(F)cc3)nn12	gsp antagonist 35µM
COc1ccc(NC(=O)c2nc(S(=O)(=O)Cc3ccc(C)cc3)ncc2Cl)cc1	RXFP1 antag -118 (no result: gsp antagonist, gsp agonist)
Cc1nc2ccc(NC(=O)c3cnc(Cl)c(Cl)c3)cc2s1	gsp antagonist 8.91µM
O=C1OC(/C(=C\Nc2cc(Cl)ccc2O)[N+](=O)[O-])c2ccccc21 (configuration not stated)	RXFP1 antag -82
Cc1ccc(O)c(C(=O)c2cc(C#N)c(=O)n(Cc3ccccc3)c2)c1	RXFP1 antag -90
CCCNC(=O)c1ccc(-n2c(-c3ccccc3)cc3c2CCC(C)C3)cc1 (configuration not stated)	none (no result: gsp antagonist, gsp agonist)
Cc1ccc(C(CNC(=O)Nc2ccc(Cl)cc2)N2CCN(C)CC2)cc1 (configuration not stated)	RXFP1 antag -84, gsp agonist inconclusive
CCOc1c(Cl)cc(CNc2ccc(S(N)(=O)=O)cc2)cc1OC	none
Cc1cc(-c2ccc(S(=O)(=O)Nc3ccccc3C)cc2)on1	none (no result: gsp antagonist, gsp agonist)
C=CCOc1ccc(C2C(C(=O)c3ccco3)=C(O)C(=O)N2c2nnc(C)s2)cc1 (configuration not stated)	RXFP1 agonist 14µM
CC1=C(C(=O)Nc2cccc(Cl)c2C)C2(CCCCCC2)OC1=O	none (no result: RXFP1 antag, gsp antagonist, gsp agonist)
CC(=O)NNC(=S)NC(=O)C(c1ccccc1)c1ccccc1	none
O=C1N=c2ccccc2=C1c1sc(Nc2cccc(O)c2)nc1O	gsp antagonist inconclusive
COc1ccccc1N1CCN(CC(O)COc2cc(C)cc(C)c2)CC1 (configuration not stated)	none (no result: gsp antagonist, gsp agonist)
COc1ccc(C(=O)/C=C2/C(=O)Nc3ccccc32)cc1	gsp agonist inconclusive
CC(=O)c1cc(-c2ccccc2)n(CC(=O)Nc2ccc(C)cc2C)c1C	none (no result: gsp antagonist, gsp agonist)
CN(Cc1ccccc1)C(=O)c1ccccc1C(=O)O	gsp agonist inconclusive
Cc1cc(C(=O)COC(=O)c2ccc(O)cc2)c(C)n1-c1ccccc1F	RXFP1 antag -83
Oc1ccc(CCNCCCCCCNCCc2ccccc2)cc1O	none (no result: gsp antagonist, RXFP1 agonist, gsp agonist)
CCCCOc1ccc(C(=O)N(Cc2nc(-c3ccc(Cl)cc3)no2)C(C)C)cc1	none (no result: gsp antagonist, gsp agonist)
O=C(COc1cccc(C(F)(F)F)c1)NCC(c1ccco1)N1CCCCC1 (configuration not stated)	RXFP1 antag -61
COc1ccc(NC(=O)c2nnn(CC(=O)Nc3cccc(C)c3C)c2N)c(OC)c1	none (no result: gsp antagonist, gsp agonist)
O=C(Cn1cnc2c(nnn2-c2ccccc2)c1=O)NCC1CCCO1 (configuration not stated)	RXFP1 agonist inconclusive, gsp agonist inconclusive
C=CCN1C(=O)/C(=C/c2ccc(OC(C)=O)c(OCC)c2[N+](=O)[O-])SC1=S	gsp antagonist 25µM
Cc1ccc2c(c1)-c1cc(C)nn1C(c1cc(Br)ccc1O)N2 (configuration not stated)	RXFP1 antag -114 (no result: gsp antagonist, gsp agonist)
CCc1ccc(-c2nc3ccc(Br)cc3c(C(=O)O)c2C)s1	RXFP1 agonist 7.08µM, gsp agonist inconclusive
Cc1ccc(NC(=O)Cn2cc(C(=O)C3CC3)c3ccccc32)cc1	RXFP1 agonist 10µM!
Cc1cccc(CNc2ncnc3ccc(-c4ccc5c(ccn5C)c4)cc23)c1	none (no result: RXFP1 antag, gsp antagonist, gsp agonist)
COc1ccc(C(=O)/C=C2/C(=O)Nc3ccccc32)c(OC)c1	RXFP1 antag -86.1
Cc1cc(C)c2sc(N(CCCN(C)C)C(=O)c3ccc(S(=O)(=O)N(C)C4CCCCC4)cc3)nc2c1	RXFP1 antag -84.4
CC1CCCN(S(=O)(=O)c2ccc3c(c2)n(C)c(=O)c(=O)n3C)C1 (configuration not stated)	gsp antagonist 50µM
COc1ccc(CNC(=O)Cn2c(=O)n3nc(-c4ccc(OC)cc4)nc3c3ccccc32)cc1	none (no result: gsp antagonist, gsp agonist)
Cc1nn(-c2ccc(N3CCCC3)nn2)c(C)c1CCC(=O)Nc1ccc(F)c(Cl)c1	none (no result: gsp antagonist, gsp agonist)
Cc1ccc(CS(=O)(=O)c2ncc(Cl)c(C(=O)Nc3ccc(OC(F)F)cc3)n2)cc1	RXFP1 antag -66, gsp antagonist inconclusive
COc1ccc(-c2csc(NC(=O)CSc3n[nH]c(C)n3)n2)cc1	gsp antagonist 35.5µM
Cc1cccc(C(=O)N(Cc2ccco2)Cc2ccccc2F)c1	RXFP1 antag -72 (no result: gsp antagonist, gsp agonist)
O=C(COc1ccc2ccccc2c1)NNC(=O)Cc1ccccc1	RXFP1 antag -120.0
O=C(O)c1ccccc1C(=O)N1CCc2c([nH]c3ccccc23)C1C(F)(F)F (configuration not stated)	none
O=C(C1CC1)N1N=C(c2ccncc2)CC1(O)C(F)(F)F (configuration not stated)	RXFP1 antag -62
Cc1nc(N2CCCC2)c2c(C(=O)N3CCN(c4ccc(F)cc4)CC3)c(C)oc2n1	none (no result: gsp antagonist, gsp agonist)
Cc1ccc(-n2cc3c(-c4cccc(Br)c4)nnc(C)c3n2)cc1	gsp agonist inconclusive
CCOC(=O)N1CCN(C(=O)c2cc3cc(F)ccc3[nH]2)CC1	none
